pAkt inh: inhibitors of Akt phosphorylation. hit rate 0.32% among 360,000. Neuro2A IGF-stimulated pAkt S473 HTRF, 20 min; active compounds read low. activity change, % for hits at 50 µM; in the data active = activity change below about -80%; inconclusive = mostly about -51% to -80%; also: % is scaled to controls: 0 for no effect and ±100 for the full control effect
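Neuro2A cells (4,500/well, DMEM with 0.5% FBS) were treated with compound at a single 50 µM final concentration, stimulated with 6 nM IGF for 20 min at 37 °C, and lysed. Phospho-Akt Ser473 was read by HTRF as 665/615 ratio ×10^4.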
BRCA1 expr up: activators of BRCA1 expression. MCF7-BRCA1-FFLuc reporter, luminescence, 48 h; response scale: scaled: vehicle 0%, 10 µM genistein 100%. Potency, µM (top dose mostly 46.1 µM), for the others: at the top dose activation, actives largely listed as activators. hit rate 1.1% among 380,000; also: potency is read from the fitted curve at half-maximal effect; nearly all actives have a fitted effect of over 80% in size
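Compounds are tested at multiple concentrations on MCF7 BRCA1-luciferase reporter cells seeded at 2000 per well; after 48 h, a single luminescence end-point is taken and curves fitted to the normalized data.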
MmCpn inh: M. maripaludis TRiC chaperonin inhibition | purified Mm-Cpn ATPase, ADP Transcreener TR-FRET | Potency, µM (top dose mostly 76.9 µM), without a hit: at the highest dose activity, negative = inhibition, hits mostly inhibitors | hit rate 0.031% among 330,000 | AID 504842; also: potency is read from the fitted curve at half-maximal effect; % is scaled to controls: 0 for no effect and ±100 for the full control effect; nearly all actives have a fitted effect of over 80% in size
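ATPase read-out: TR-FRET ADP immunoassay (anti-ADP Eu cryptate vs ADP-d2), ex 320 nm, em 590/665 nm; signal drops as ADP forms. Enzyme 25 nM, ATP 10 uM, 30 min at 37°C after 10 min compound preincubation.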
AT treatment: candidate therapy for ataxia-telangiectasia; F2112 A-T fibroblasts, KAP-1 phosphorylation AlphaLISA; neocarzinostatin DNA damage 30 min before lysis; hit rate 0.19% among 320,000; Potency, µM (highest dose often 57.5 µM), inactives show at the highest dose activation, most hits filed as activators; also: potency is read from the fitted curve at half-maximal effect; % of control where 0% means no effect; nearly all actives have a fitted effect of over 45% in size
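ATM-like activity read as KAP-1 phosphorylation via AlphaLISA donor/acceptor antibody pairs after lysis and 6 hr at 25C. Cells were ATM-null patient fibroblasts (F2112, hTERT), dosed 60 min, then exposed to the DSB inducer NCS for 30 min.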
CCT modulator: modulators of cytosolic chaperonin (CCT/TRiC) activity. purified chaperonin ATPase assay, HTRF ADP detection, 30 min. activity change, % (no concentration beside the values), hits read low. hit rate 0.3% among 360,000. AID 651819; in the data active = activity change below about -30%; also: % is scaled to controls: 0 for no effect and ±100 for the full control effect
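First, chaperonin was dispensed at 40 nM or 20 nM final depending on batch activity. Next, compounds were pinned at 76 uM and ATP added at 10 uM. After 30 min at 37 °C, ADP detection reagents ran 30 min at ambient temperature.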
Active calls of the source: *; i = inactive; ? = inconclusive; . = no result given; [ ] = dose if it differs, or a comment. Sampled rows, rich in hits. Any-hit rate of the full collection: about 1.8%. Unless noted, calls follow the shape of the dose curve; as a rule, active = well fitted curve in the direction sought with a large enough effect; inconclusive = small, poorly fitted or top-dose-only effect, or another doubt; inactive = no such curve, though single readings can be large; an effect the other way counts as inactive or inconclusive.

SMILES	pAkt inh	BRCA1 expr up	MmCpn inh	AT treatment	CCT modulator
Cc1ccc(NC(=O)CSCC(=O)Nc2cc(S(=O)(=O)N3CCOCC3)ccc2OC(C)C)cc1	i	-1%	.	.	0
CN(C)c1nc2ccc(OCCN3CCCCC3)cc2s1	i	11µM*	2%	5%	-2
Cc1ccc(N2Cc3ccccc3C2=S)cc1	i	4µM*	-4%	1%	-6
CC(=Nc1ccccc1)C1=C(O)C(Cc2ccc(O)cc2)NC1=O (stereo not given)	i	?	.	.	-68*
Cc1ccccc1Cn1nnc(C(=O)Nc2ccc3c(c2)OCCO3)c1N	i	3.5µM*	-3%	0%	-2
COc1ccc(Nc2nc3cc(-c4ccccc4C)sc3c(=O)n2C)cc1OC	i	-21%	.	.	2
CC(NC(=O)CCCCCNC(=O)N1CCn2c1nc1ccccc12)c1ccccc1 (stereo not given)	i	2%	2%	-14%	4
C=CCn1c2ccccc2c(=O)c2cc(C#CC[C@@H](C)O)ccc21	i	3.5µM*	?	20µM*	-1
Cc1ccc2c(c1)S(=O)(=O)c1ccc3ccccc3c1N2	i	-39%	.	.	-37*
O=C1COc2ccc(-c3csc(-c4ccc(F)cc4)n3)cc2N1	.	11%	.	.	.
COc1cc(OC)c(-c2nn3c(-c4cc(C)[nH]n4)nnc3s2)cc1OC	.	0%	.	.	.
CCOC(=O)c1sc(NC(=S)NC(=O)c2ccc(OC)cc2)nc1C	i	-41%	-8%	6%	-52*
Cc1ccc2c(CN3CC(C)CC(C)C3)cc(=O)oc2c1 (stereo not given)	i	-32%	0%	11%	-2
CCOC(=O)c1cnc(SCc2cccc(C)c2)nc1N	i	10µM*	-1%	4%	2
O=C(CN1CCCCC1)Nc1nc(-c2ccc(Cl)cc2)cs1	i	92%	-2%	-10%	-2
CCCCCCSc1cc(-c2nc3cnccn3c2NCc2ccccc2)ccc1OC	i	0%	-3%	18µM*	0
O=C(c1ccc(F)cc1)C(CN1CCOCC1)c1ccccc1 (stereo not given)	i	-83%	0%	40µM*	0
N#CCCn1cc(C=C(C#N)C#N)c(-c2ccc(Cl)cc2)n1	i	-1%	?	2%	-4
O=C(Nc1ccccc1F)Nc1ccccc1F	i	5µM*	2%	3%	0
Cc1ccc(C)c(CNC(=O)Nc2ccccc2)c1	i	7.1µM*	-2%	-7%	0
Nc1nc(-c2ccccc2)cs1	i	101%	0%	0%	2
COc1ccc(C(=S)NC2CCCCC2)cc1	i	?	0%	4%	-1
CC(=O)Nc1ccc(NC(=S)NC(=O)c2oc3ccccc3c2C)cc1	i	26%	1%	12%	1
COc1ccccc1-c1nn2c(-c3ccco3)nnc2s1	i	7.9µM*	1%	10%	2
Cc1cccc(NC(=O)Cn2c(=O)oc3cc(S(=O)(=O)NCc4ccccc4)ccc32)c1	.	0%	.	.	.
SMILES	pAkt inh	BRCA1 expr up	MmCpn inh	AT treatment	CCT modulator
O=C(COC(=O)/C=C/c1ccccc1Cl)NCCc1ccc(Cl)cc1Cl	i	-6%	2%	20%	-39*
CCOc1cccc(CNCc2ccc(C(=O)O)cc2)c1	i	0%	0%	4%	-70*
Cn1c(SCc2ccc(Cl)cc2)nnc1-c1ccc(NC(=O)CCc2ccccc2)cc1	.	22%	.	.	.
O=S(=O)(c1cccs1)N1CCCc2cccc(O)c21	i	13µM*	0%	0%	-1
O=C(c1cccnc1)N1CCc2ccccc2C1	i	-10%	56µM*	0%	0
COc1cccc(N2CCN(C(c3ccccn3)c3nnnn3C(C)(C)C)CC2)c1 (stereo not given)	-105%*	-24%	-1%	.	0
COc1ccc(NC(=O)CN(C)C(=O)CCC2CCCC2)cc1	i	-3%	1%	29%	-36*
C1=Nc2ccccc2/C1=C/c1c[nH]c2ccccc12	.	-22%	.	.	.
CCc1ccc(NC(=S)N2CCCC2)cc1	i	?	-1%	-5%	-3
c1ccc(OCc2nnc3sc(-c4cccs4)nn23)cc1	i	1%	-1%	1%	2
CCOC(=O)C(=Cc1ccc2c(c1)OCO2)c1ccccc1	i	5%	.	.	-3

Screens as filed in PubChem.
